Laboratory results published in ChEMBL document CHEMBL4513216, “Probing the Open Global Health Chemical Diversity Library for Multistage-Active Starting Points for Next-Generation Antimalarials” (ACS Infect Dis, 2020).
Among all 69,000 compounds or so, about 8,600 (12%) showed an effect of 50% or more. For the sample, strong results were picked, then their nearest neighbours and some compounds at random.

tested on: Plasmodium berghei; test: Screen against P. berghei liver stage (PbLuc), transformed with Luciferase, at 10uM; type: functional, HepG2; conditions: tested at 10 uM

| SMILES | INHIBITION |
| --- | --- |
| CN(C)[C@@H]1CCN(C(=O)C2CCOCC2)[C@H]1Cc1ccncc1 | 0.804% |
| CNc1nccc(-c2cn(C)nc2C)n1 | 29.4% |
| Cc1nnsc1C(=O)N1CC(c2nc3ccccc3[nH]2)C1 | 49.4% |
| NS(=O)(=O)CC1CCN(c2ncccc2C(F)(F)F)CC1 | 20.6% |
| O=c1oc(-c2cccs2)nn1CC(O)c1ccccc1F (stereo not drawn) | 35.4% |
| CC(C)(C)CCNC(=O)c1ccc(Cl)c(NS(C)(=O)=O)c1 | -3.81% |
| CCOC(C)c1noc(CN2CCNCC2)n1 (stereo not drawn) | 31.2% |
| CCN1CC2(CCN(CCOCCO)CC2)CC(c2ccccc2)C1=O (stereo not drawn) | 7.84% |
| COCCN(Cc1cccnc1)S(=O)(=O)c1cc(C)ccc1F | 59.4% |
| Cn1cnc(S(=O)(=O)N2C[C@H]3CN(Cc4cccnc4)C[C@H]3C2)c1 | 49.1% |
| CS(=O)(=O)N1CC[C@@H]2OC(COCC(=O)N3CCCC3)CC[C@@H]21 (stereo partly drawn) | -8.94% |
| Cc1ccc(NC2CCN(C(=O)CCOCC(F)(F)F)CC2)nn1 | 33.3% |
| CC1(C)CN(c2cc(C3CC3)ncn2)C[C@]1(C)O | -1.04% |
| CCc1nc(CNc2cc(Cl)ccc2OCC2CCCO2)no1 (stereo not drawn) | 93.1% |
| Nc1nc(N2CCCCCC2)ncc1C(=O)NCc1ccc(F)c(Cl)c1 | 43.8% |
| Cc1ccc(C(=O)NCCC2CCN(C)CC2)cc1N(C)S(C)(=O)=O | 42.1% |
| COCCCN1CCCCC12CC(=O)N(Cc1ccccn1)C2 (stereo not drawn) | 18.7% |
| CS(=O)(=O)NCc1noc2c1CN(C(=O)C1CC1)CC2 | 30.3% |
| Cc1nc(N2CCOCC2)nc2c1COCC21CCN(CC2CC2)C1 (stereo not drawn) | 36.9% |
| CCO[C@@H]1CC[C@H]2[C@H]1OCCN2Cc1ccc(F)cc1 | 8.52% |
| Cc1nc(Nc2cnccn2)cc(C2CCN(c3ncccn3)C2)n1 (stereo not drawn) | -17.7% |
| O=S(=O)(NC1=NCN(CCc2cccs2)CN1)c1ccc(Cl)cc1 | 17% |
| Cc1noc(C)c1CN1C[C@H](OCC2CC2)[C@H]2COC[C@H]21 | -41% |
| CC(=O)N1CCCC(c2ccnc(Nc3cnccn3)n2)C1 (stereo not drawn) | 42.6% |
| CCOCC1CCN(C(=O)Nc2ccc(-c3csnn3)cc2)C1 (stereo not drawn) | 60% |
| CCC(=O)N1CCc2nc3cc(OC)c(OC)cc3c(=O)n2CC1 | 59.1% |

| SMILES | INHIBITION |
| --- | --- |
| CCC(=O)Nc1ccc(N2CCC(OC)CC2)c(C(F)(F)F)c1 | 45.1% |
| O=C(c1ccon1)N1CCCCC1c1nc2cc(F)ccc2[nH]1 (stereo not drawn) | 62.9% |
| COc1cccc(NC(=O)Cn2c(=O)nc(N)c3cc(C)sc32)c1 | -12.5% |
| Cc1ccc(C(=O)NCCCN2CCOCC2)c(Cl)c1 | -56.5% |
| CC(C)CNC(=O)c1nnsc1-c1ccccc1 | 2.69% |
| COC(C)(CNS(=O)(=O)c1cccnc1)c1ccccc1F (stereo not drawn) | 12.1% |
| Cn1c(-c2ccc(F)cc2)cn2cc(C(=O)N3CC[C@@H](O)C3)nc2c1=O | 40.7% |
| Cc1cc(C)n(C(=O)c2cn(C)nc2S(=O)(=O)N2CCSCC2)n1 | 56.5% |
| CN(Cc1ccncc1)C1COC2(CCN(Cc3ccccn3)CC2)C1 (stereo not drawn) | 52% |
| O=C(NCCO)Nc1ccc(Cl)cc1-n1cccc1 | -6.91% |
| C1CCN(CCOC2CCNC2)CC1 (stereo not drawn) | 5.42% |
| CC(O)c1cn(CC2CCN(C(=O)c3cscn3)CC2)nn1 (stereo not drawn) | 30.3% |
| Cc1ccc(CNC(=O)c2ccc(F)cc2)o1 | 0.868% |
| Cc1nc(CN2C(=O)COC3(CCN(Cc4ccco4)CC3)C2C)cs1 (stereo not drawn) | -4.86% |
| C[C@@H]1CN(CC(C)(C)N2CCOCC2)C[C@@]1(O)C1CC1 | 54.5% |
| CC1=CC[C@@H]2CN(C(=O)c3ccc(-c4nc[nH]n4)cc3)C[C@@H]2C1 | 40.7% |
| CCS(=O)(=O)N1CCC2(CC1)CC1(CCN(CCOC)CC1)C(=O)N2C | 40.8% |
| Cc1nc(C(C)C)sc1C(=O)N1CCN(C2CN3CCC2CC3)CC1 (stereo not drawn) | -6.91% |
| Cc1ncnc(N2CCCN(c3nc4ccccc4s3)CC2)c1C | 89.6% |
| CC(C)n1nc2c(cc1=O)CN(CCOc1cccc(C#N)c1)CC2 | 23.1% |
| O=c1[nH]ccn1CCCN1CC=C(c2cnn(-c3ccccc3)c2)CC1 | -95.3% |
| Cc1nc(C)c(C(=O)N2CCc3nc4sc(C)cc4c(=O)n3CC2)o1 | -12.9% |
| O=C1NCCN1C1CCN(CCc2cccs2)CC1 | 29.5% |
| COc1c(CNC2CCCc3ccccc32)c(C)nn1C (stereo not drawn) | 37.9% |
| CS(=O)(=O)CC1(CNc2c(C#N)cnc3ccc(Cl)cc23)CC1 | -14.1% |
| COCCOc1ccc(CNc2nc3ccccc3o2)cn1 | -11.5% |

| SMILES | INHIBITION |
| --- | --- |
| O=c1[nH]ncc(NCCOc2ccc3c(c2)OCO3)c1Cl | 20.3% |
| CN(Cc1ccsc1)C(=O)CN1CCCC1Cn1cccn1 (stereo not drawn) | 63.9% |
| c1cncc(-c2noc(CNC3CCCN(c4cccnn4)C3)n2)c1 (stereo not drawn) | 8.66% |
| CNc1nc(CNC(=O)Nc2cccc(-c3ncc(C)o3)c2)cs1 | 20.1% |
| O=C(O)[C@@H]1CN(C2CCCC2)C[C@H]1C1CC1 | 57.9% |
| CN(C)C(=O)COCc1cncc2c1CCN(Cc1cnn(C)c1)C2 | 23.5% |
| Cc1cnn(CC(C)NCc2cc(=O)n3ccccc3n2)c1 (stereo not drawn) | 89.6% |
| CN(Cc1ccco1)[C@@H]1CN(Cc2nccs2)C[C@@H]2CCCO[C@@H]21 | 44.3% |
| NCCCn1nc(C(F)(F)F)c2c1CCC2 | 27.8% |
| COCCN1CCC(CNc2cnc3ccccc3n2)CC1 | 46.1% |
| O=S(=O)(NCC1CCOC1)N1CCc2ccccc2C1 (stereo not drawn) | 27.5% |
| CC(C)SCCn1ccc2[nH]c(=O)c(C#N)cc2c1=O | 23.5% |
| Cn1ccc(C(=O)NCCOc2ccc(C(C)(C)C)cc2)cc1=O | 20.3% |
| c1cc(-c2cnccn2)cc(-c2ccn(CCN3CCCC3)n2)c1 | 55.1% |
| CN(C)C(=O)N1CC2(CCOCC2)c2cc(NC(=O)CCO)ccc21 | 45.2% |
| CCNC(c1ccc(Br)cc1)c1cccnc1 (stereo not drawn) | 3.15% |
| CCN(CC)Cc1cn2c(n1)CN(C(=O)Cc1ccsc1)CC2 | 73.6% |
| CC(C)(C)C(=O)NCC(=O)Nc1cccnc1 | 45.5% |
| CN(C)CCN1CC[C@@H]2[C@@H]1CCN2C(=O)c1cccc(Cl)c1 | 40.4% |
| CN(C)C(=O)N1C[C@H]2CC[C@@H](C1)N(C(=O)CCCn1cncn1)C2 | 6.8% |
| CN(C)CCN(C)C1CCN(C(C(=O)O)c2ccc(F)c(Cl)c2)CC1 (stereo not drawn) | 34.9% |
| CCc1ccc(CN(Cc2ccco2)C(C)C(C)C)nc1 (stereo not drawn) | 60.7% |
| CC(C)n1[nH]c(=O)c2c1NC(=O)CC2c1ccc(C#N)cc1 (stereo not drawn) | -1.04% |
| O=C(O)c1ccc2[nH]cc(CN3CCOCC3)c2c1 | -9.76% |
| COc1ccc(CN2C[C@@H]3CN(Cc4cccnc4)CCO[C@@H]3C2)cc1 | 64.5% |
| Nc1nccc(N2CCCC(CO)(CCOc3ccccc3)C2)n1 (stereo not drawn) | 86.8% |

| SMILES | INHIBITION |
| --- | --- |
| O=C(CN1CCCC(O)C1)NC(=O)NCc1cccs1 (stereo not drawn) | 43.4% |
| CCCn1cc(NC(=O)c2cccnc2O)ccc1=O | 58.5% |
| Cc1ccc2ncnc(N3CCOCC3c3c(C)nn(C)c3C)c2c1 (stereo not drawn) | 30% |
| CC(C)CN1CCCn2nc(CNC(=O)CN3CCOC3=O)cc2C1 | 7.92% |
| CCCc1nc(N2CCN(CC)CC2)c2c(n1)c(C)nn2CC | 33.5% |
| O=C(NCCn1cccc1)C1CCC(=O)N(C2CCCC2)C1 (stereo not drawn) | 41.2% |
| c1cc(-c2cnc(NC3CC3)nc2[C@@H]2CCCO2)ccn1 | 5.34% |
| Cc1cc(N2CCN(C(=O)Cc3c(C)nc(C)[nH]c3=O)CC2)cc(C)n1 | 14.9% |
| COc1cccc(CN2CCC3(CCN(c4ncc(C)cn4)CC3)C2)c1 | 31.9% |
| CCc1nnc(Sc2nn3cc(C)nc3s2)n1C | -9.8% |
| CCN(CC1CN(Cc2cccc(C#N)c2)CCO1)c1cccnn1 (stereo not drawn) | 58.5% |
| CCOC(=O)c1sc2ccsc2c1CN | 0.938% |
| CN(C)C(=O)CN1CCC2(CCN(C(=O)N3CCCC3)CC2)C1=O | 54.3% |
| COCC1CC2(CCN(Cc3ccoc3)CC2)CN1Cc1ccccn1 (stereo not drawn) | 48.4% |
| CNc1nc(C)cc(NC2CCCN(C3Cc4ccccc4C3)C2)n1 (stereo not drawn) | 83.9% |
| O=C(O)C1(n2ccnc2)CCN(Cc2cc3ccccc3o2)CC1 | 30.9% |
| Cn1ccnc1CN1CCCN(C(=O)COCC2CC2)CC1 | 13.3% |
| Cc1nc(C2CCN(C(=O)CO)CC2)cc(N2CCOCC2)n1 | 36.8% |
| O=S(=O)(N[C@@H]1CCO[C@]2(CCN(CC3CCOCC3)C2)C1)C1CC1 | 1.48% |
| COc1ccc(-n2ccc(C(=O)NCCn3ccnc3)n2)cc1 | 5.9% |
| Cc1cnn(CC2CCCN2C(=O)c2c(C)noc2C)c1 (stereo not drawn) | 12.7% |
| O=C(NC1CC1)c1ccnc(N2CCOC(c3ccc(Cl)c(Cl)c3)C2)c1 (stereo not drawn) | 86.6% |
| Cn1ccnc1C(=O)N1C[C@@H]2CCN(c3cnccn3)C[C@@H]2C1 | 31.2% |
| Cc1noc(C)c1-c1cccc(C2CCCNC2)n1 (stereo not drawn) | -57.4% |
| CCc1nnc2n1CCN(C(=O)c1cnc(C3CC3)s1)C2 | 13.9% |
